Assay outcomes (PubChem BioAssay)
G9a block: inhibitors of human histone lysine methyltransferase G9a. Q96KQ7. G9a H3K9 monomethylation, AlphaScreen, 2 h. Potency, µM (top dose mostly 102 µM), for inactives: at the top dose activity, negative = inhibition, usual class: inhibitors. actives 8.8% (n = 350,000). AID 504332; also: potency is read from the fitted curve at half-maximal effect; % is scaled to controls: 0 for no effect and ±100 for the full control effect; nearly all actives have a fitted effect of over 75% in size
Target sequence (Q96KQ7 913-1193 limits assumed): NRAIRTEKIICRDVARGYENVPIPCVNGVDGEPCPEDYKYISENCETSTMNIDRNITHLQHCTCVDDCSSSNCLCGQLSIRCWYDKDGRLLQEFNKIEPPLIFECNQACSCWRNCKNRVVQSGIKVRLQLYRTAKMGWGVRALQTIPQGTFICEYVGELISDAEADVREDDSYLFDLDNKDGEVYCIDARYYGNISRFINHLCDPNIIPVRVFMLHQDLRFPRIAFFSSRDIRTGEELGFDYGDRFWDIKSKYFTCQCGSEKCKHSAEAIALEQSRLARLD
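Using a bead-based AlphaScreen, monomethylated H3K9 product from 2 h room-temperature reactions (G9a 20 nM, peptide 500 nM, SAM 20 uM) was detected with 0.5 ug/mL rabbit anti-H3K9me1 antibody.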
Six1-Eya2 inh: inhibitors of human Six1/Eya2 interaction; activity change, % (test concentration not listed); AlphaScreen GST-Six1/His-Eya2 binding, biochemical; active compounds read low; Q15475+O00167; actives 0.56% (n = 360,000); in the data active = activity change below about -65%; inconclusive = mostly about -30% to -63%; also: % is scaled to controls: 0 for no effect and ±100 for the full control effect
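Six1/Eya2 binding was read as AlphaScreen signal after compounds were pinned into GST-Six1 plus His-tagged Eya2 (5X stock 250/500 nM) in pH 8.0 Tris/NaCl/TCEP buffer, beads added, then incubated 1 h, 37 C, dark.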
HP1b chromo inh: HP1-beta chromodomain-methylated histone interaction inhibition | AlphaScreen HP1-beta / biotin-H3K9me3 peptide binding | Potency, µM (highest dose often 114 µM), for inactives: at the top dose activity change, negative = inhibition, actives largely listed as inhibitors | P83916 | actives 0.56% (n = 390,000); also: potency is read from the fitted curve at half-maximal effect; nearly all actives have a fitted effect of over 70% in size
Target sequence (P83916 whole entry, looked up): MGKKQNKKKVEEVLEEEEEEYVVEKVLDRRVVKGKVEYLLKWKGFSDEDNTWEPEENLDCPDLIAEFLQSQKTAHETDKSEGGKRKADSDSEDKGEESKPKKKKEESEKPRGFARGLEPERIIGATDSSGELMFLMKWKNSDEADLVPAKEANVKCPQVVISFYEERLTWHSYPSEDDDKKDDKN
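Compound inhibition of the preformed complex between 50 nM HP1-beta and 50 nM biotinylated H3K9me3 peptide was read by AlphaScreen. Buffer was PBS pH 7.4 with 0.01% Tween-20. Incubations ran 30 min at room temperature, with 10 ug/mL donor/acceptor beads.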
BAZ2B inh: blocks human BAZ2B. actives 4.4% (n = 360,000). AID 504333. Potency, µM (highest dose often 114 µM), inactives show top-dose activity change, negative = inhibition, actives largely listed as inhibitors. AlphaScreen BAZ2B-H3K14Ac peptide displacement; also: potency is read from the fitted curve at half-maximal effect; % is scaled to controls: 0 for no effect and ±100 for the full control effect; nearly all actives have a fitted effect of over 60% in size
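BAZ2B 50 nM plus b-H3(5-23)K14Ac 50 nM, PBS pH 7.4/0.01% Tween-20, 30 min RT; compound added (max 110 uM), 30 min RT; streptavidin donor/Ni-chelate acceptor beads 10 ug/mL final, 20 min dark; AlphaScreen read.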
JMJD2A Tudor: inhibitors of human JMJD2A Tudor domain | AlphaScreen JMJD2A-Tudor / H3K4me3 peptide binding | Potency, µM (titrated, usually from 114 µM), inactives show top-dose activity change, negative = inhibition, most hits filed as inhibitors | actives 4.4% (n = 390,000) | AID 504339; also: potency is read from the fitted curve at half-maximal effect; % is scaled to controls: 0 for no effect and ±100 for the full control effect; nearly all actives have a fitted effect of over 50% in size
CtBP-E1A inh: inhibitors of CtBP/E1A interaction | AlphaScreen GST-E1A/His-CtBP binding, 1536-well; active compounds read low | activity change, % (no concentration beside the values) | actives 0.49% (n = 340,000) | AID 651724; in the data active = activity change below about -65%; inconclusive = mostly about -30% to -63%; also: % is scaled to controls: 0 for no effect and ±100 for the full control effect
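GST-E1A and His-tagged CtBP (125 nM each as 5X stock) were preincubated with pin-transferred compound for 2 h at 37 °C in the dark, then glutathione donor and nickel acceptor beads were added for 1 h before AlphaScreen reading.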
The depositor's hits bear a star; ? = inconclusive; · = not tested or not shown; [ ] = dose if it differs, or a comment. A selection: hits, their analogues and other compounds. The true share with any hit is near 10%. Unless noted, calls follow the shape of the dose curve; as a rule, active = well fitted inhibition curve with a large enough effect; inconclusive = small, poorly fitted or top-dose-only effect; inactive = no such curve, though single readings can be large or run the other way.

SMILES	G9a block	Six1-Eya2 inh	HP1b chromo inh	BAZ2B inh	JMJD2A Tudor	CtBP-E1A inh
O=C(Nc1cc(-c2nc3ccccc3o2)ccc1Cl)c1ccc(Br)o1	4%[59 µM]	·	12%	2%	3%	·
COc1cc([N+](=O)[O-])ccc1NC(=O)CSc1ccccn1	7%	·	·	-16%	·	·
O=C(Cn1c(=O)n(Cc2ccc(C(=O)NCc3ccc4c(c3)OCO4)cc2)c(=O)c2ccccc21)Nc1ccc(F)cc1F	-25%[59 µM]	·	80%	-31%	?	·
Cc1cccc(N(C)S(=O)(=O)c2cc3[nH]c(=O)c(=O)[nH]c3cc2C)c1	10%[59 µM]	·	33%	0%	-18%	·
Cc1cc(C)cc(NC(=O)Cc2c(C(=O)O)c(C)cn2C)c1	-11%[59 µM]	·	16%	-21%	-25%	·
CC(=O)OCC[n+]1c(C)n(-c2ccccc2)c2ccc(Cl)cc21	50µM*	0	21%	1%	?	8
COc1cc(O)c(C(C)=O)c(OC)c1	·	27	46%	·	-23%	30
COc1ccc(N2CCN(C(=O)c3oc4ccccc4c3NC(=O)CCc3cc(OC)no3)CC2)cc1	35µM*	-20	-21%	?	45µM*	-24
CC(Oc1ccc(Cl)cc1)C(=O)NNC(=S)NC(=O)c1ccco1 (stereo not drawn)	11µM*	-24	-6%	4%	-26%	-2
COC(=O)[C@@H]1[C@@H](C#N)C2(c3ccccc3-c3ccccc32)N(c2ccc(Cl)cc2)N1C#N	?	?	?	?	18µM*	8
CC(C)N=C1NN=C(c2ccc(Cl)c(Cl)c2)CS1	45µM*	-18	-11%	?	?	-7
O=C(N/N=C/c1ccc(O)c2ncccc12)c1cccc(Br)c1	-29%	-82*	34%	8.9µM*	22µM*	-92*
CCOC(=O)c1cc(OC(=O)c2cccc(Cl)c2)n(-c2ccccc2)n1	-3%[59 µM]	·	18%	-21%	?	·
O=C1CSC(=S)N1/N=C/c1cccnc1	7.1µM*	-14	6%	-3%	-7%	-13
COc1cc(C)ccc1OCCCCN1CC(C)OC(C)C1 (stereo not drawn)	8.9µM*	-15	?	50µM*	35µM*	-8
O=C(CNC(=O)c1ccc2c(c1)OCCO2)N/N=C/c1ccc(O)cc1O	31%[59 µM]	-77*	8%	14%	-14%	-90*
Cc1ccc(NC(=O)Cn2ncc(Cl)c(Cl)c2=O)cc1S(=O)(=O)N1CCCCC1	?	-8	15%	0%	-27%	1
O=C(CSc1nnnn1C1CCCCC1)Nc1ccccc1F	·	9	49%	-28%	-3%	-1
Cc1c(C)n(Cc2ccc(F)cc2)c2ccc(C(=O)N3CCN(c4ccc(Cl)cc4)CC3)cc12	-30%[59 µM]	·	15%	-30%	?	·
CCOC(=O)CSc1nc2sc3c(c2c(=O)[nH]1)CC(C)(CC)OC3 (stereo not drawn)	32µM*	0	23%	4%	-7%	7
CCOC(=O)c1ccc(-n2c(CCC(=O)O)ccc2-c2ccc(F)cc2)cc1	45µM*	-13	2%	-36%	-35%	·
CCN(CC)C(=O)CSc1nc2c(sc(=S)n2-c2ccccc2)c(=O)n1Cc1ccco1	40µM*	-15	-31%	56µM*	-28%	-13
Cc1[nH][nH]c(=O)c1C(c1ccc(-c2ccccc2C(=O)O)o1)c1c(C)[nH][nH]c1=O	3.5µM*	?	-1%	35µM*	89µM*	1
Cc1ccc(NC(=O)Cn2c(=O)n(CCC(=O)N3CCc4ccccc4C3)c(=O)c3ccccc32)cc1	-5%[59 µM]	·	9%	4%	-11%	·
CCCCCn1c(=O)[nH]c2cc(C(=O)NCc3ccc(F)cc3)ccc2c1=O	7%[59 µM]	·	20%	2%	-2%	·
SMILES	G9a block	Six1-Eya2 inh	HP1b chromo inh	BAZ2B inh	JMJD2A Tudor	CtBP-E1A inh
Cc1cccc(NC(=O)C2CCCN(S(=O)(=O)c3cccc4nonc34)C2)c1C (stereo not drawn)	?	·	42%	15%	-12%	·
CC1(C)CC(=O)C2=C(C1)N(c1cccc(O)c1)C1=C(C2)C(=O)CC(C)(C)C1	2.2µM*	-3	56%	?	8%	1
O=C(NC(=O)c1csnn1)Nc1ccccc1Cl	89µM*	1	27%	-20%	-16%	0
CCOc1cc(CNc2ccc(N3CCN(C(C)=O)CC3)cc2)cc(Br)c1OC	28µM*	?	?	32µM*	35µM*	-21
COc1cc(C(C)=O)ccc1OCC(O)CNCC1(N2CCCCC2)CCCCC1 (stereo not drawn)	28µM*	-1	?	50µM*	3.2µM*	0
CC(C)C(CCNC(=O)CC(Cc1ccccc1)c1ccco1)c1ccco1 (stereo not drawn)	-26%[0.501 µM]	-2	0%	50µM*	?	-1
CCOc1cccc(/C=N/NC(=O)c2cc(-c3cccn3C)n[nH]2)c1O	48%[0.501 µM]	-87*	?	50µM*	?	-85*
O=C(CSc1ncnc2sccc12)Nc1ccc(S(=O)(=O)N2CCOCC2)cc1	45µM*	-10	15%	9%	-3%	-22
Cc1ccc(CSc2nc(=O)c3c(C)cc(C)nc3n2C2CC2)cc1	4%[59 µM]	·	38%[57 µM]	18%	-17%	·
Cc1ccc(-n2ncc(C(=O)NCCN3CCCC3)c2C2CCN(C(=O)OC(C)(C)C)CC2)cc1C	-33%[59 µM]	·	15%	-2%[57.1 µM]	-22%	·
CCOc1cccc2cc(S(=O)(=O)c3ccccc3F)c(=O)oc12	-48%[59 µM]	·	0%	-17%	-18%	·
Cc1cc(-c2nc3c4c5c(sc4[nH]c(=O)n3n2)CCC5)c(C)o1	?	-17	?	50µM*	?	-1
COc1ccc(Cl)cc1NC(=O)C1CCCN(S(=O)(=O)c2ccc3c(c2)CCCC(=O)N3)C1 (stereo not drawn)	-34%[59 µM]	·	15%	0%[57.1 µM]	-26%	·
Cc1ccc(/C=C/C(=O)Nc2ccc(Oc3ccccc3)cc2)o1	11µM*	-6	?	?	-33%	-4
Fc1ccc(C2NCCn3cccc32)cc1 (stereo not drawn)	?	-12	17%	?	-34%	-9
COc1ccccc1/C=C/C=N/n1c(C2CCCCC2)n[nH]c1=S	3.2µM*	-17	?	-34%	?	-22
Cc1oc(=O)c(NC(=O)c2ccccc2)cc1C(=O)c1ccccc1	·	-1	23%	-6%	-25%	5
Cc1ccccc1-c1noc(CSc2nc(-c3ccc(F)cc3)cc(=O)[nH]2)n1	-5%[59 µM]	·	1%[57 µM]	-1%	0%	·
COc1ccc(C2(CNC(=O)c3cc(OC)c(OC)c(OC)c3)CCCC2)cc1OC	·	-10	16%	·	-5%	-2
COc1cccc(C2C(C(=O)Nc3ccccc3)=C(C)N=c3s/c(=C/c4ccc(OCC(=O)O)cc4)c(=O)n32)c1 (stereo not drawn)	16%[59 µM]	-17	-2%	-13%	-26%	-5
